Screening data deposited in PubChem BioAssay by National Center for Advancing Translational Sciences (NCATS).
The list is not random: actives were taken first. Their share in the collection is about 12%.
G9a inh = blocks human histone lysine methyltransferase G9a | Q96KQ7 | 8.8% of 350,000 active | AID 504332 | Potency, µM (highest dose often 102 µM), most hits filed as inhibitors | G9a H3K9 monomethylation, AlphaScreen, 2 h; also: nearly all actives have a fitted effect of over 75% in size
Target sequence (Q96KQ7 913-1193 limits assumed): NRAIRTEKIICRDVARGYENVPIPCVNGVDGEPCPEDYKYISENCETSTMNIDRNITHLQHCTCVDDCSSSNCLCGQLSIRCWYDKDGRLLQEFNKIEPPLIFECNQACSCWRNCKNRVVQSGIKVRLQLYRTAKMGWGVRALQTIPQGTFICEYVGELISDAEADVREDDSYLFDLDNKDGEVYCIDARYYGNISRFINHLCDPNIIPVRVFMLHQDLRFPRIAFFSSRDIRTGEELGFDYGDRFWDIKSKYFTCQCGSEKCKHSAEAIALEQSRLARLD
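G9a (20 nM) preincubated 15 min RT with compounds, then 500 nM biotinylated H3K9 peptide and 20 uM SAM added; 2 h RT reaction. Monomethyl-H3K9 product detected by AlphaScreen with anti-H3K9me1 antibody, streptavidin donor and anti-rabbit IgG acceptor beads.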
JMJD2A Tudor = JMJD2A Tudor domain (human) inhibition. O75164. AID 504339. 4.4% of 390,000 active. AlphaScreen JMJD2A-Tudor / H3K4me3 peptide binding. Potency, µM (top dose mostly 114 µM), hits mostly inhibitors; also: nearly all actives have a fitted effect of over 50% in size
BAZ2B block = blocks human BAZ2B | Q9UIF8 | 4.4% of 360,000 active | AID 504333 | Potency, µM (series often up to 114 µM), most hits filed as inhibitors | AlphaScreen BAZ2B-H3K14Ac peptide displacement; also: nearly all actives have a fitted effect of over 60% in size
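Protein-peptide AlphaScreen: BAZ2B 50 nM, b-H3K14Ac 50 nM, 1x PBS pH 7.4 + 0.01% Tween-20. Preincubation 30 min RT; cpd 30 min RT (top 110 uM); beads 20 min RT, light-protected.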
PLK1 PBD block = blocks phosphopeptide binding to human PLK1 polo-box domain | P53350 | Plk1 PBD binding of FITC phosphopeptide, fluorescence polarization | Potency, µM, most hits filed as inhibitors | 2.8% of 360,000 active; also: series mostly up to about 57 µM; nearly all actives have a fitted effect of over 65% in size
HP1b binding inh = blocks HP1-beta chromodomain binding to methylated histone tails. P83916. AlphaScreen HP1-beta / biotin-H3K9me3 peptide binding. Potency, µM (top dose mostly 114 µM), hits mostly inhibitors. 0.56% of 390,000 active. AID 540317; also: nearly all actives have a fitted effect of over 70% in size
Target sequence (P83916 whole entry, looked up): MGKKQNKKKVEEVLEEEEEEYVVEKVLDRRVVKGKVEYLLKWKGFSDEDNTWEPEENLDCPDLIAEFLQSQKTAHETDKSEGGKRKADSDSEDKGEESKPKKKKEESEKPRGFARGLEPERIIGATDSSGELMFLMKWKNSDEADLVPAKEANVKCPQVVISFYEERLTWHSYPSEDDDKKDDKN
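Compound inhibition of the preformed complex between 50 nM HP1-beta and 50 nM biotinylated H3K9me3 peptide was read by AlphaScreen. Buffer was PBS pH 7.4 with 0.01% Tween-20. Incubations ran 30 min at room temperature, with 10 ug/mL donor/acceptor beads.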
PI5P4K alpha inh = blocks human PI5P4K alpha kinase activity; max response, %; PI5P4Kalpha enzyme, ADP-Glo luminescence, 60 min; stronger effect = lower value; 1.2% of 330,000 active; P48426; active = max response of -50% or lower; inconclusive = between -30% and -50%; inactive = -30% or higher; also: value at the top dose of about 77 µM
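PI5P4Kalpha ADP-Glo assay; 5 microM ATP final; 60 min RT reaction; HEPES pH 7.4/EGTA/CHAPS, 5% DMSO; controls lacking substrate or enzyme; luminescent end-point.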
Hits are given with their value; - = inactive; ? = inconclusive; . = no result shown; [ ] = remark or other dose. Unless noted, calls follow the shape of the dose curve; as a rule, active = well fitted curve in the direction sought with a large enough effect; inconclusive = small, poorly fitted or top-dose-only effect, or another doubt; inactive = no such curve, though single readings can be large; an effect the other way counts as inactive or inconclusive.

SMILES	G9a inh	JMJD2A Tudor	BAZ2B block	PLK1 PBD block	HP1b binding inh	PI5P4K alpha inh
Cc1cc2nc3c(=O)n(C4CCCCC4)c(=O)[nH]c3nc2cc1N	1.3µM	-	-	3µM	-	?
COc1cc(F)ccc1-c1csc(C(C)(O)c2ccccc2)n1 (centres undefined)	.	.	.	-	.	-
c1ccc(Nc2nc(N3CCCCC3)nc(N3CCCCC3)n2)cc1	-	-[11.4 µM]	-	21µM	-	-
Clc1ccc(/C(Cc2nc3ccccc3[nH]2)=N\Nc2ccccc2)cc1	7.1µM	?	?	-	-	-
CCc1cc2ccc(OC)cc2nc1SCC(=O)NNC(=O)c1ccco1	50.1µM	-	-	-	-	-
CCNc1cc(N2CCN(C3CCCCC3)CC2)c2noc3c2c1C(=O)c1ccccc1-3	?	50.1µM	35.5µM	.	?	.
C=C1CC[C@@H]2[C@](C)(CO)[C@H](O)CC[C@@]2(C)[C@@H]1C/C=C1/C(=O)OCC1O (some centres undefined)	.	-	.	-	-	-
O=C(CN1C(=O)S/C(=C\c2ccc(C(=O)O)cc2)C1=O)Nc1ccccc1	.	-	-	-	-	-
Cc1nnc(NC(=O)c2ccc(F)c(S(=O)(=O)N3CCOCC3)c2)s1	.	-	.	-	-	-
Cc1ccc(CN2C(=O)C(C)Nc3ncnc(N4CCN(c5ccccn5)CC4)c32)cc1 (centres undefined)	-[2.33 µM]	79µM	?	-	-	-
CCc1ccc(S(=O)(=O)c2cn(Cc3ccccc3F)c3cc(OC)c(OC)cc3c2=O)cc1	-	-	-	.	-	.
CCN(CC)CCCC1(CN)OCCc2ccccc21 (centres undefined)	25.1µM	-	-	-	-	-
COc1ccc(NC(=O)NCc2ccco2)c(OC)c1	?	-	-	12µM	-	-
Cc1ccc(C)c(NC(=S)NC(NC(=O)N(C)C)C(Cl)(Cl)Cl)c1 (centres undefined)	4.5µM	-	-	-	-	.
COc1ccc(/C=C2\SC(=S)N(CC3CCCO3)C2=O)cc1 (centres undefined)	.	?	8.9µM	-	?	-
C=CCn1c(O)c(CN2CCOCC2)c(C)c(C#N)c1=O	50µM	-	-	-	-	-
CC(C)N1CCc2c(sc(NC(=S)NC(=O)c3ccccc3)c2C#N)C1	10µM	?	?	?	-	-51
CC[n+]1c(C)sc2sc3ccccc3c21	1µM	.	25µM	.	.	.
O=C(CCCc1c[nH]c2ccccc12)NCc1ccc2c(c1)OCO2	-	-[11.4 µM]	-	-	-	-
O=C(CSC1=NCCS1)Nc1nc2c(s1)CCCC2	39.8µM	-	?	?	-	?
Cc1ccc(C(=O)O)cc1NS(=O)(=O)c1ccc2c(c1)oc(=O)n2C	-	-	-	-	-	-
Cc1cc(CNC(=O)[C@]2(C(F)(F)F)C[C@H](CCC3CCCCC3)CCCO2)nn1C	.	-	.	.	-	.
Cc1cccc(N2CCN(C(=O)C3CCN(C(=O)c4cc5sccc5n4C)CC3)CC2C)c1 (centres undefined)	-	?	35µM	.	-	.
Cc1ccsc1/C=N/n1c(-c2cc(-c3ccccc3)n[nH]2)n[nH]c1=S	2.51µM	?	-	?	-	-
CC1CCC2(CC1)NC(=S)N(C(C)(C)C)N2 (centres undefined)	7.1µM	?	-	-	-	?
SMILES	G9a inh	JMJD2A Tudor	BAZ2B block	PLK1 PBD block	HP1b binding inh	PI5P4K alpha inh
Cc1nnc(NC(=O)C2CSC3(C)CCC(=O)N23)s1 (centres undefined)	-[0.501 µM]	-	-	-	-	-
S=c1[nH]nc(-c2ccncc2)n1/N=C/C=C/c1ccccc1	?	4.47µM	-	-	?	-
COc1cc(SC)ccc1C(=O)N1CCN(c2ccccc2)CC1	-	-	-	-	-	-
COc1ccc(C(=O)N/N=C/c2cc(Br)ccc2O)cc1OC	.	-	-	-	?	-
CN1C[C@@H]2[C@@H]3C(=O)N(Cc4ccccc4)C(=O)[C@@H]3[C@](C)(C1=O)N2C(=O)c1ccc(Cl)cc1	.	-	.	-	-	-
COc1ccc(C(=O)OCC(=O)NC2CCCCCCC2)cc1OC	.	-	.	-	-	-
CN1C(C(=O)c2ccccc2)=C(OC(=O)c2ccc(Br)cc2)c2ccccc2S1(=O)=O	?	-	-	.	-	.
O=C(CSc1nnc(CNC(=O)c2ccccc2F)o1)c1ccccc1	71µM	?	-	?	-	-
COc1ccccc1/C=C/C=N/n1c(-c2ccc(C)cc2)n[nH]c1=S	?	-	-	-	-	-
CCOC(=O)C1=CCN(S(=O)(=O)c2ccccc2Cl)C1c1cccc(C)c1 (centres undefined)	.	.	.	-	.	-
Cc1csc(SCc2ccccc2C(=O)O)n1	-	-	-	-	-	-
O=C(CN(Cc1ccccc1)C1=NCCS1)c1ccc(Cl)cc1	45µM	-	-	?	-	-
CCN(CC)CCC(c1ccc(N(C)C)cc1)c1c(OC)cc(OC)c2c(-c3ccccc3)cc(=O)oc12 (centres undefined)	?	22.4µM	31.6µM	-	?	-
Cc1ccc(C)c(Cn2c(=O)n(CC3CCC(C(=O)N4CCOCC4)CC3)c(=O)c3sccc32)c1 (centres undefined)	-	-	-	.	-	.
COc1ccc(NC(=O)Cn2c(=O)n(CCCCCC(=O)NCc3ccc4c(c3)OCO4)c(=O)c3sccc32)cc1Cl	-	-	-	.	-	.
CC(C)NC(=O)c1ccc(NC(=O)CC2SC(N3CCCC3)=NC2=O)cc1 (centres undefined)	-[2.33 µM]	-	-	-	-	-
CC(C)[C@H](NC(=O)CNC(=O)OC(C)(C)C)C(=O)N[C@H](C=O)C(C)C	-	.	.	.	.	.
COc1cc(/C=C2\N=C(c3ccccc3)OC2=O)ccc1OC(C)=O	.	-	-	-	-	-
CCC/C=C1/CCCOC(C(=O)NCc2ccccn2)(C(F)(F)F)C1 (centres undefined)	.	-	.	-	-	-
O=C(NNC(=O)c1cnccn1)c1cccc([N+](=O)[O-])c1	0.562µM	-	-	-	-	.
O=C(Nc1ccc(OCc2cc(=O)n3c4c(sc3n2)CCCC4)cc1)c1ccc(F)cc1	-	-	-	.	-	.
COC(=O)c1sc(-c2ccc(C(C)(C)C)cc2)cc1NC(=O)CCC(=O)O	70.8µM	-	-	?	-	-
Nc1ccn(CCCNCC(c2ccccc2)c2ccccc2)c(=O)n1	.	.	.	-	.	-
Cc1ccc(C(=O)c2oc3ccccc3c2NC(=O)COc2ccccc2Cl)cc1	-	-	50µM	.	-	.
COC(=O)c1ccc(CN2CCCC(CCC(=O)NCc3ccc(C)o3)C2)cc1 (centres undefined)	-	?	-	24µM	-	-
SMILES	G9a inh	JMJD2A Tudor	BAZ2B block	PLK1 PBD block	HP1b binding inh	PI5P4K alpha inh
O=c1c2ccccc2nc(/C=C/c2cccnc2)n1CCc1ccccc1	50.1µM	17.8µM	35.5µM	-	-	-
CCOC(=O)N1CCN(C(=O)CSc2ccccc2)CC1	-	-	-	15µM	-	.
COCCNC(=S)N(CCc1c(C)[nH]c2ccc(F)cc12)Cc1ccc(C)cc1	-	?	?	-	-	-
COc1cc(CN2CCN(S(=O)(=O)c3ccc(NC(C)=O)cc3)CC2)cc(OC)c1OC	25µM	22µM	50µM	.	?	.
O=C(COc1coc(CN2CCN(c3ccccc3)CC2)cc1=O)NC1CCCCC1	-	-	-	-	-	-
COc1cc(/C=C2/C(=O)N(c3ccc(Br)cc3)N=C2C)cc([N+](=O)[O-])c1O	79µM	.	-	.	.	.
COc1ccc(CC(=O)NCc2nc(-c3ccccc3)no2)cc1	-	-	-	-	-	-
